Results on five compounds are retold here after PubChem BioAssay (NCATS).

Values without a mark were called inactive. Inconclusive results are not listed. The source made the active and inactive calls. Unless noted, calls come from the whole dose curve; as a rule, active = well fitted curve in the direction sought with a large enough effect; inconclusive = small, poorly fitted or top-dose-only effect, or another doubt; inactive = no such curve, though single readings can be large; an effect the other way counts as inactive or inconclusive.

Assay [1] concerns the target Lysosomal acid glucosylceramidase (Homo sapiens) (UniProt P04062). The assay can be described thus: Glucocerebrosidase-p2 (AID 348; in the data active = potency below about 10 µM; note: potency is the fitted concentration of half-maximal effect). The following applies: purified GBA, blue fluorogenic substrate, 40 min. The method in brief:
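Compounds titrated from 0.6 nM upwards against 0.2 nM enzyme in pH 5.9 citric acid/KH2PO4, taurocholate, tween-20; blue fluorogenic substrate 80 uM, 40 min room temperature, stopped and read Ex 365/Em 440 for AC50.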

Assay [2] can be described thus: AP1 Signaling Pathway (AID 357; active = well fitted curve in either direction with a large enough effect, not every such curve was filed as active;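 note: ME-180 reporter cells stimulated with EGF at its EC50 level; % is set by controls: 0 for no effect and ±100 for the full control effect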). As to conditions: ME-180 AP-1-bla reporter, EGF-induced, beta-lactamase ratio, 5 h; at 7.69 µM (top of the series) unless noted. In short, it runs like this:
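A ratiometric CCF4 readout (405 nm excitation; 460 and 530 nm emission) quantified AP-1-driven beta-lactamase in ME-180 cells after 5 h with compound and EC50 EGF; AC50 values were derived for activators and inhibitors.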

For assay [3], the target named is Cytochrome P450 1A2 (Homo sapiens) (UniProt P05177). In words: p450-cyp1a2 (AID 410; calls by dose curve; note: potency is the fitted concentration of half-maximal effect). As to conditions: recombinant CYP1A2, luciferin-ME demethylation, luminescence; series mostly up to 57 µM. The method in brief: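 Inhibition was calculated relative to 57 uM furafylline (full inhibition). The reaction used human CYP1A2 at 20nM with Luciferin-ME at its Km, 100uM, driven by an NADPH-regenerating system for 60 min at room temperature.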

A short description of assay [4]: NFAT Signaling Pathway (AID 444; active = well fitted curve in either direction with a large enough effect, not every such curve was filed as active;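 note: carbachol stimulus at about its EC50 of 1 µM final; % is set by controls: 0 for no effect and ±100 for the full control effect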). The following applies: Jurkat NFAT-bla M1, carbachol, beta-lactamase ratio, 5 h; at 7.69 µM (top of the series) unless noted. In short, it runs like this:
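Read-out: CCF4 FRET ratio (460 nm/530 nm) after 1 h RT dye loading, used for %activity and AC50 from titration series. Cells: Jurkat NFAT-β-lactamase/M1 line, treated with compound plus 1 uM carbachol for 5 h, 37 °C.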

The nature of assay [5]: Stat Signaling Pathway (AID 446; active = well fitted curve in either direction with a large enough effect, not every such curve was filed as active;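 note: ME-180 cervical cancer cells given 40 pM IL-6 alongside compound; SIE-controlled beta-lactamase reporter measured as 460/530 nm FRET emission ratio; % is set by controls: 0 for no effect and ±100 for the full control effect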). The following applies: ME-180 SIE beta-lactamase reporter, IL-6 stimulated, 5 h; at 7.69 µM (top of the series) unless noted. In short, it runs like this: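 Screening format detects activators and inhibitors alike: ME-180 SIE-bla cells stimulated at 40 pM IL-6 for 5 hrs with compound, then dual-emission beta-lactamase read at 405 nm excitation.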

In assay [6] the target is Glucocorticoid receptor (Homo sapiens) (UniProt P04150). The assay can be described thus: GR-GFP Redistribution (AID 450;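 active = compounds whose dose series gives a full or clear partial fitted curve of increased nuclear translocation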; note: potency is the fitted concentration of half-maximal effect). As to conditions: U2OS GR-GFP nuclear translocation, laser cytometry, 2 h.
Assay [7] has the same target. In words: GR-EFC Redistribution (AID 451; calls by dose curve; note: potency is the fitted concentration of half-maximal effect). As to conditions: CHO-K1 GR-EFC translocation, beta-gal luminescence, 2 h. In short, it runs like this:
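Translocation of GR-ED fusion to nuclear EA restores b-gal, read by luminescence after 1 h room-temperature detection. Engineered CHO-K1 biosensor cells, 1,000/well, exposed 2 h at 37 C to titrations up to 46 uM final.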

Assay [8] has as its target Mitogen-activated protein kinase 10 (Mus musculus) (UniProt Q61831). The assay can be described thus: JNK3 AlphaScreen Assay (AID 530; active = well fitted curve in either direction with a large enough effect, not every such curve was filed as active;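 note: kinase came from lysate of stimulated human HepG2 cells; signal reports phosphorylation of biotinylated GST-cJun 1-79 at Ser73 with 10 µM ATP; % is set by controls: 0 for no effect and ±100 for the full control effect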). As to conditions: JNK3 lysate, c-Jun phosphorylation; series mostly up to 57.1 µM. In short, it runs like this:
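Room-temperature AlphaScreen kinase assay; pre-activated HepG2 lysate as JNK3 source, biotin-GST-cJun(1-79) substrate, 10 uM ATP, compound 15 min preincubation.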
A general note: Bead proximity is the source of the signal in Alpha formats.

In assay [9] the target is Cytochrome P450 3A4 (Homo sapiens) (UniProt P08684). The assay can be described thus: qHTS Assay for Inhibitors and Substrates of Cytochrome P450 3A4 (AID 884). Note: potency is the fitted concentration of half-maximal effect; nearly all actives have a fitted effect of over 50% in size. As to conditions: recombinant CYP3A4, Luciferin-PPXE luminescence; series mostly up to 57.1 µM. In short, it runs like this:
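20 nM human CYP3A4 with 25 uM Luciferin-PPXE (at KM) in 200 mM KPO4, preincubated 10 min with compound; NADPH regeneration started a 60 min RT reaction. Luciferin detected by luminescence, normalized to 57 uM ketoconazole as full inhibition.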
Background: Quantitative high-throughput screening tests each substance at several concentrations.

The target is the same in assay [10]. The assay can be described thus: qHTS Assay for Activators of Cytochrome P450 3A4 (AID 885). Note: nearly all actives have a fitted effect of over 65% in size. The following applies: recombinant CYP3A4, Luciferin-PPXE luminescence, 60 min; series mostly up to 57.1 µM. In short, it runs like this: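 Steps: enzyme/substrate mix dispensed; compound added, 10 min RT; NADPH regeneration solution added, 60 min RT; luciferin detection buffer stops reaction; 20 min later luminescence measured.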

The target of assay [11] is Cytochrome P450 2C19 (Homo sapiens) (UniProt P33261). The assay can be described thus: qHTS Assay for Inhibitors and Substrates of Cytochrome P450 2C19 (AID 899). Note: potency is the fitted concentration of half-maximal effect; nearly all actives have a fitted effect of over 60% in size. As to conditions: recombinant CYP2C19, luciferin-H EGE luminescence; series mostly up to 57.1 µM. The method in brief:
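Reactions contain 5nM enzyme, 10uM Luciferin-H EGE (KM) and 50mM KPO4; compound preincubates 10 min at 37C, NADPH regeneration starts turnover for 60 min. Luminescence after detection reagent gives activity.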

Assay [12] has as its target Dual specificity protein kinase CLK4 (Homo sapiens) (UniProt Q9HAZ1). The assay can be described thus: qHTS Assay for Inhibitors of CDC-like Kinase 4 (Kinase-Glo Assay) (AID 1770). Note: nearly all actives have a fitted effect of over 65% in size. Note: potency is the fitted concentration of half-maximal effect. As to conditions: recombinant Clk4, Kinase-Glo ATP depletion luminescence; series mostly up to 66.7 µM. In short, it runs like this:
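Clk4 25 nM, RS peptide 100 uM, ATP 1 uM, pH 7.5 Tris, 10 mM MgCl2, 2.5 mM DTT; 4.5 h RT; ATP depletion read by Kinase-Glo luminescence.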

The target is the same in assay [13]. The assay can be described thus: qHTS Assay for Inhibitors of CDC-like Kinase 4 (ADP-FP Assay) (AID 1795). Note: nearly all actives have a fitted effect of over 60% in size. Note: potency is the fitted concentration of half-maximal effect. The following applies: Transcreener ADP fluorescence polarization; series mostly up to 50 µM. The method in brief: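 Kinase activity was followed as ADP output, converted from fluorescence polarization with a calibration curve. Reactions ran one hour at low ATP (1 uM) with RS peptide substrate.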

Assay [14] has as its target Ubiquitin carboxyl-terminal hydrolase 1 (Homo sapiens) (UniProt O94782). The assay can be described thus: Inhibitors of USP1/UAF1: Pilot qHTS (AID 504865).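 Note: rhodamine fluorescence freed from ubiquitin-rhodamine substrate followed over time; top concentration of the series differs between compounds; % is set by controls: 0 for no effect and ±100 for the full control effect; nearly all actives have a fitted effect of over 35% in size.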 The following applies: purified USP1/UAF1, Ub-rhodamine cleavage fluorescence; series mostly up to 54.9 µM. The method in brief: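 Enzyme-free wells gave the negative control, while test wells held 1nM USP1/UAF1 preincubated with compound for 15 min at room temperature. Ub-Rho at 150nM final started the reaction, and fluorescence at 480/540 nm was recorded kinetically.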

Assay [15] is described as follows: Primary qHTS for small molecule stabilizers of the endoplasmic reticulum resident proteome: Secreted ER Calcium Modulated Protein (SERCaMP) assay (AID 1508630). Note: % is set by controls: 0 for no effect and ±100 for the full control effect. As to conditions: SH-SY5Y GLuc-SERCaMP (Gaussia luciferase released on ER calcium loss) secretion, thapsigargin, luminescence; series mostly up to 38.4 µM. In short, it runs like this: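 GLuc-SERCaMP-expressing SH-SY5Y cells, pretreated 16 h with compound, are challenged with thapsigargin to empty ER calcium stores; after 4 h, coelenterazine is added directly to the medium and luminescence is imaged.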

The target of assay [16] is 3',5'-cyclic-AMP phosphodiesterase 4B (Homo sapiens) (UniProt Q07343). The assay can be described thus: qHTS Assay for Inhibitors of PDE-IV (AID 607; active = well fitted activation curve with a large enough effect in the main read-out, with a control signal flat, not every such curve was filed as active; note: % of control where 0% means no effect). As to conditions: HEK293 ACTOne CNG channel cells, membrane potential fluorescence; series mostly up to 22.9 µM. In short, it runs like this:
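The readout is membrane depolarisation from a cAMP-sensing CNG channel, detected with a potential dye at ex 535/em 590. Cells were HEK293-derived (endogenous PDE-IV) at 1000 cells/well, titrated up to 22.9 uM final.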

The target in assay [17] is Cytochrome P450 2D6 (Homo sapiens) (UniProt P10635). The assay can be described thus: qHTS Assay for Inhibitors and Substrates of Cytochrome P450 2D6 (AID 891). Note: potency is the fitted concentration of half-maximal effect; nearly all actives have a fitted effect of over 60% in size. The following applies: recombinant CYP2D6, luciferin-ME EGE luminescence; series mostly up to 57.1 µM. The method in brief: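 Human CYP2D6 (5 nM) with 30 uM Luciferin-ME EGE (at Km) in 100 mM KPO4, compound preincubated 10 min, then NADPH regeneration system for 60 min at room temperature. Luciferin read by luminescence; normalized to 1.43 uM quinidine.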

For assay [18], the target named is Dual specificity protein kinase CLK4 (Homo sapiens) (UniProt Q9HAZ1). The assay can be described thus: qHTS Assay for Inhibitors of CDC-like Kinase 4 (ADP-Glo Assay) (AID 1771). Note: potency is the fitted concentration of half-maximal effect; nearly all actives have a fitted effect of over 70% in size. As to conditions: recombinant CLK4, ADP-Glo luminescence; series mostly up to 80 µM. The method in brief:
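Kinase reaction: Clk4 at 25 nM, RS repeat peptide substrate at 100 uM, ATP at 1 uM, 1 hr, room temperature. Product ADP detected as luciferase signal via ADP-Glo.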

Chain of Dual specificity protein kinase CLK4 (Homo sapiens) (Q9HAZ1 whole entry, looked up): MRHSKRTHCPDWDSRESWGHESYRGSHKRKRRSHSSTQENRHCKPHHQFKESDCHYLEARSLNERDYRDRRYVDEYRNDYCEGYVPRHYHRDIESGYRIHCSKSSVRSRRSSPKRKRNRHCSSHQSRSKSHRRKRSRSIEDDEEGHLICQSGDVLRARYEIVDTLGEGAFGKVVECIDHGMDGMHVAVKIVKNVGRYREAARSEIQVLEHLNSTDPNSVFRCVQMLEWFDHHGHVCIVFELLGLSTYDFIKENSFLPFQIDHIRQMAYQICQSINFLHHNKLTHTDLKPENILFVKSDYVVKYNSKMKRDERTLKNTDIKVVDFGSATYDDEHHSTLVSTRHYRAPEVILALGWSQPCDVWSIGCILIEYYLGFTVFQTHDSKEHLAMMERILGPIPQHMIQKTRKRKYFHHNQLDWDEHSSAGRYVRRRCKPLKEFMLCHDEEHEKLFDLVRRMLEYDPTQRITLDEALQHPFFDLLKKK
Chain of Cytochrome P450 1A2 (Homo sapiens) (P05177 whole entry, looked up): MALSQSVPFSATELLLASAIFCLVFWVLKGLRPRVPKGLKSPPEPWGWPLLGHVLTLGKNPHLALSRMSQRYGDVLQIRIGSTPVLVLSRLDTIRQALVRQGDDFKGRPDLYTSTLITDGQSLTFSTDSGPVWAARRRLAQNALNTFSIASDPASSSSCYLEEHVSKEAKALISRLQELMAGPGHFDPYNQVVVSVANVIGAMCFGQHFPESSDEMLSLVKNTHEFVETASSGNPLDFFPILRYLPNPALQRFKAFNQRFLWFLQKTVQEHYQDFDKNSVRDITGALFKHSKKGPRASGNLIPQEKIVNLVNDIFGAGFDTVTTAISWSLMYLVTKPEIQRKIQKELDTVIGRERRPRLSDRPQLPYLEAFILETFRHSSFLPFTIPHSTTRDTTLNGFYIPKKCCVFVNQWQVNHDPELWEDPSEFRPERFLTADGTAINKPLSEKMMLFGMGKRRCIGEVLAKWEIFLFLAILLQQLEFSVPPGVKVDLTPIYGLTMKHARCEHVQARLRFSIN
Chain of Cytochrome P450 2C19 (Homo sapiens) (P33261 whole entry, looked up): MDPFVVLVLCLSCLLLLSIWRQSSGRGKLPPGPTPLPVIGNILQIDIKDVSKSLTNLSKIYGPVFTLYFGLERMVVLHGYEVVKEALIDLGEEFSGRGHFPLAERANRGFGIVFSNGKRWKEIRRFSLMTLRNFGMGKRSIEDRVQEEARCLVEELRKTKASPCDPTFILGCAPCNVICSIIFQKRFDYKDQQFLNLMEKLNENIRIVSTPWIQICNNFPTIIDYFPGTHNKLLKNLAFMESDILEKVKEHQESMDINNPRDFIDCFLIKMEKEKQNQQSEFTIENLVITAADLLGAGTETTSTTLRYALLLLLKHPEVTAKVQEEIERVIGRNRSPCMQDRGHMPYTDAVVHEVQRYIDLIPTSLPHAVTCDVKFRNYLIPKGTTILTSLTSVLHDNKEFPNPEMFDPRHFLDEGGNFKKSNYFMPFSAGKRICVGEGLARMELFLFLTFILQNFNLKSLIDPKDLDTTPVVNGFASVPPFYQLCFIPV
Chain of Ubiquitin carboxyl-terminal hydrolase 1 (Homo sapiens) (O94782 whole entry, looked up): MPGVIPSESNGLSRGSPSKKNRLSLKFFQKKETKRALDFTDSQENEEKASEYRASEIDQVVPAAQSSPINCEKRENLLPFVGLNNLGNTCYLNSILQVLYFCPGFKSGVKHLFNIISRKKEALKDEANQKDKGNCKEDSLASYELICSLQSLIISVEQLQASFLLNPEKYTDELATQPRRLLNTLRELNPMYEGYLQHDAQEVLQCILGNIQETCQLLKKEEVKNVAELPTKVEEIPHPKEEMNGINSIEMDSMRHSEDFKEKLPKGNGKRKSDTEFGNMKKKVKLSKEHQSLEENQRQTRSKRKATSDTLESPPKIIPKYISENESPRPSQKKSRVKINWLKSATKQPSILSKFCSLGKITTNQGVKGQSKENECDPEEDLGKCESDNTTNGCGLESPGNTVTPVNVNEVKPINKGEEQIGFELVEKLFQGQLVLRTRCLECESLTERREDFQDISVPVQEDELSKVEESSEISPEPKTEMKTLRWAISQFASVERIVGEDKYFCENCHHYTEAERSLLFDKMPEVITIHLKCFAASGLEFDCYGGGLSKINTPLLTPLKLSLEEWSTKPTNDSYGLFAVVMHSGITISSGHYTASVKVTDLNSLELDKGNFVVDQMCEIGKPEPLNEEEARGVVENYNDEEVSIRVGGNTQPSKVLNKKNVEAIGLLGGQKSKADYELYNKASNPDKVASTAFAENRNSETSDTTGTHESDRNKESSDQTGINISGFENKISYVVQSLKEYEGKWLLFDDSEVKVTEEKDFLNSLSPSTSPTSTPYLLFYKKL
Chain of Glucocorticoid receptor (Homo sapiens) (P04150 whole entry, looked up): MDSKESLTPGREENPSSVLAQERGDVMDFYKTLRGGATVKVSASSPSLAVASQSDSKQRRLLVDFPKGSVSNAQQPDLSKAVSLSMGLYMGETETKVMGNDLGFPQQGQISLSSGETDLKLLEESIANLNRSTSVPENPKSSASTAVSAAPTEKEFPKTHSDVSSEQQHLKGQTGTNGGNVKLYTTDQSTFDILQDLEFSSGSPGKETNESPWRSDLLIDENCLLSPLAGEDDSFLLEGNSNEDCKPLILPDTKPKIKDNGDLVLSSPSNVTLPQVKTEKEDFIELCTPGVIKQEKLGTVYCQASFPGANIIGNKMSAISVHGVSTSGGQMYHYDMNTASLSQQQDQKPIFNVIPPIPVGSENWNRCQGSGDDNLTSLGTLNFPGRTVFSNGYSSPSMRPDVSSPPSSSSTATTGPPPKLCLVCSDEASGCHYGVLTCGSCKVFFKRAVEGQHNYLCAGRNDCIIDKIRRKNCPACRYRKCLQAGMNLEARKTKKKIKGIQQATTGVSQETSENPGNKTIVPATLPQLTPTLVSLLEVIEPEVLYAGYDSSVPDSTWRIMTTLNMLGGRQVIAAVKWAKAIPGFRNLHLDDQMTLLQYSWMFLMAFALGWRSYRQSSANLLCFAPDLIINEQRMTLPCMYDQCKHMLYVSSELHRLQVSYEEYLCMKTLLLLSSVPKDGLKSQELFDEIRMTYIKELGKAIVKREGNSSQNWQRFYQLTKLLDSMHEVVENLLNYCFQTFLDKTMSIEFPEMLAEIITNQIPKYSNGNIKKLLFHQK
Chain of Lysosomal acid glucosylceramidase (Homo sapiens) (P04062 whole entry, looked up): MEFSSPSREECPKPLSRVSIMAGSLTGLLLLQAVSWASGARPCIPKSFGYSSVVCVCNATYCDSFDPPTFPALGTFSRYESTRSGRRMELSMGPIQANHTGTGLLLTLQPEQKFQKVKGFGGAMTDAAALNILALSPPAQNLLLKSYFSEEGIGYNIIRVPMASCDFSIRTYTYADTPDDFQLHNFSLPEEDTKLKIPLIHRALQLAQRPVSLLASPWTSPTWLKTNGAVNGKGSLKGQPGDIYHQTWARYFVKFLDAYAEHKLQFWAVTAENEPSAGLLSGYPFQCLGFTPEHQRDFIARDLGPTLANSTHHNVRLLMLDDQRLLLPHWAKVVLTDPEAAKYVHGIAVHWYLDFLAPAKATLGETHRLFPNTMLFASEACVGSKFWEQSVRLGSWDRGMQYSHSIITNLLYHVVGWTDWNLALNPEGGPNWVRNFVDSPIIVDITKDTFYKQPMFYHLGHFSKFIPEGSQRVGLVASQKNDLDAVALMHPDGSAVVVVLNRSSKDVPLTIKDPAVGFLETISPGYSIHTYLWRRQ
Chain of Cytochrome P450 3A4 (Homo sapiens) (P08684 whole entry, looked up): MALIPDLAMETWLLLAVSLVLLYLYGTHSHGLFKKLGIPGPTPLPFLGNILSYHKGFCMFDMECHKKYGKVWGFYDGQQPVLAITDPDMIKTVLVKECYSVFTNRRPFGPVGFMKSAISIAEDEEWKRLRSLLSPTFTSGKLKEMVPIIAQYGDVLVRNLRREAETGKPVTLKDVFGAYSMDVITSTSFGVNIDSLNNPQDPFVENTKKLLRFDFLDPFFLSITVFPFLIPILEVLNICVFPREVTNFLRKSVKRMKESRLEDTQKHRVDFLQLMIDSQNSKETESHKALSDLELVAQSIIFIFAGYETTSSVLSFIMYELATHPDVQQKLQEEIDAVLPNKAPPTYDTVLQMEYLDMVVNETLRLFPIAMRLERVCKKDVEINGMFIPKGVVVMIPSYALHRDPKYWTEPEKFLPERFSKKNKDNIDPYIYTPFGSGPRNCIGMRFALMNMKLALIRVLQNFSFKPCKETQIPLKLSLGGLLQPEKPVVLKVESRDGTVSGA
Chain of 3',5'-cyclic-AMP phosphodiesterase 4B (Homo sapiens) (Q07343 whole entry, looked up): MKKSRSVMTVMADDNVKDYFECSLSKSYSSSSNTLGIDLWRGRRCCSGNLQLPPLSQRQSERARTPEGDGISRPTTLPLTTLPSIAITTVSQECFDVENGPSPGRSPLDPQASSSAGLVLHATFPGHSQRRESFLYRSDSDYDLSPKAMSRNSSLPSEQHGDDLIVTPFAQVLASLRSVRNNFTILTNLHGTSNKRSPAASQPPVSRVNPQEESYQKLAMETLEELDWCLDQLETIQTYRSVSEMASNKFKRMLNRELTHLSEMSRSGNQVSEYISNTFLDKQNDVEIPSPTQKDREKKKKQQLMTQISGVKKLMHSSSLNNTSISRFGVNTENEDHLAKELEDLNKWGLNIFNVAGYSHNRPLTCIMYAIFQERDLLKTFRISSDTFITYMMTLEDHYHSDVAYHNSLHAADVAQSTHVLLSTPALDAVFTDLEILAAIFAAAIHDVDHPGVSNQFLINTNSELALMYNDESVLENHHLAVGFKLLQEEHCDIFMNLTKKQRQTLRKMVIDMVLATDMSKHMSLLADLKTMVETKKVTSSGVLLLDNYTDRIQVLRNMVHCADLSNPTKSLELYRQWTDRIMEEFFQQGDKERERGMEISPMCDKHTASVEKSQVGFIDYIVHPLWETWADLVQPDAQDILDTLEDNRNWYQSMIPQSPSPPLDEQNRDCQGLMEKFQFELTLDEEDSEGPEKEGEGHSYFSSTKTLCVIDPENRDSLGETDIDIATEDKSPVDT

In the case of `COc1ccccc1CCn1c(=O)c(-c2ccc(F)c(F)c2)nc2cncnc21`, the Potency in assay [1] was greater than 11.4 µM; in [3], 2 µM (active); in [6], greater than 9.22 µM; in assay [7] it was greater than 46 µM; in assay [9], 3.16 µM (active); in assay [11] it was 1.26 µM (active). Besides, the activity change, negative = inhibition in [2] was -18.1%; in [4], 1.01%. For the same compound, the activity, negative = inhibition in assay [5] was 10.7%. The Potency entry in [8], in assay [10], in [12], in [13] and in [14] was “inactive” throughout. For the same compound, the result in [15] was inactive.

Turning to `Cn1cc(-c2nc3cnc(OCc4ccccc4)nc3n(CCC#N)c2=O)c2ccccc21`, the values for the Potency in [1], in [6] and in [7] were greater than 11.4 µM, greater than 46 µM and greater than 46 µM, respectively. For the same compound, the activity change, negative = inhibition was 3.51% in [2] and 9.29% in [4]. The activity, negative = inhibition in assay [5] was 27.1%. Besides, the Potency result in assay [8], in assay [16], in assay [12], in assay [13] and in assay [14] was “inactive” throughout. The result in [15] was inactive.

As to `c1ccc2c(N3CCOCC3)nc(-c3ccoc3)nc2c1`, the Potency in assay [1] is greater than 11.4 µM; in assay [3] it was 1.26 µM (active); in [6], greater than 46 µM; in assay [7], greater than 46 µM; in assay [9], 6.31 µM (active); in [13], 14.1 µM (active). The activity change, negative = inhibition in [2] was -5.2%; in assay [4] it was 12.4%. Further, the activity, negative = inhibition in assay [5] was -2.69%. Besides, the Potency entry in assay [8], in [10], in assay [12] and in assay [14] was “inactive” each time. In addition, the result in assay [15] was inactive.

As for `CN(C)c1ccc(-c2nc(-n3ccnc3)c3ccccc3n2)cc1`, the Potency in assay [1] was 8.28 µM (active); in assay [3], 0.316 µM (active); in [6], greater than 46 µM; in [7], greater than 46 µM; in assay [9] it was 0.631 µM (active); in assay [17] it was 7.94 µM (active). Also, the Potency in assay [11] was 2.51 µM (active); in [12], 7.94 µM (active); in assay [18] it was 11.2 µM (active). Further, the activity, negative = inhibition in assay [5] was -23.3%. In addition, the Potency result in assay [8], in [16], in [10] and in assay [14] was “inactive” in each case. Also, in assay [15], the outcome was inactive.

In the case of `CN(C)c1ccc(-c2cncnc2Nc2ccccc2)cc1`, the Potency is greater than 11.4 µM in assay [1]; 0.398 µM (active) in assay [3]; greater than 46 µM in assay [6]; greater than 46 µM in assay [7]; 0.631 µM (active) in assay [9]; 0.316 µM (active) in [11]. Besides, the Potency in assay [12] is 22.4 µM (active). For the same compound, the activity change, negative = inhibition in assay [2] is -29.4%; in assay [4], -2.66%. Further, the activity, negative = inhibition in [5] is -12%. In addition, the Potency entry in assay [10], in assay [13] and in assay [14] was “inactive” throughout. The result in [15] was inactive.
